Four molecules from PubChem BioAssay AID2283097 (EPA ToxCast) can be followed below.

Inconclusive results are not listed. Active and inactive are the calls of the source. How the source made its calls: active means hit-call score of the fitted dose curve at least 0.9, where 1 is the maximum; inconclusive means response in the unintended direction; inactive means score below 0.9.

human CYP1B1, CYP1B1 (gene 1545), sequence (Q16678 whole entry, looked up): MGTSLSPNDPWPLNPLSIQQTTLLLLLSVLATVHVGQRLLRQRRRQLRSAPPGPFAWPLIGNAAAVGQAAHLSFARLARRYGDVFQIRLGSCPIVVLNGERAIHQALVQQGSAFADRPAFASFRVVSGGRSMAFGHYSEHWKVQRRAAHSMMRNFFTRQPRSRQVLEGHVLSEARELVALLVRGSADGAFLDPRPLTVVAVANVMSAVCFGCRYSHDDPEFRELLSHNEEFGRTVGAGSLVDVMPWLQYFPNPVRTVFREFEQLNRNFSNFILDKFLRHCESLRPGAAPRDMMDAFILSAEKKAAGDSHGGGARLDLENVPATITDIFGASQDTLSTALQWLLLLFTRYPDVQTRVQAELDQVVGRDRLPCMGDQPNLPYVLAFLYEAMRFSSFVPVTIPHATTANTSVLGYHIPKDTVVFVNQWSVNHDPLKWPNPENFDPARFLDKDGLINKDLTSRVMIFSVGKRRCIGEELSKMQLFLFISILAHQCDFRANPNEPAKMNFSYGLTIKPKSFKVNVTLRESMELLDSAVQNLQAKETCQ

This test concerns the target human CYP1B1, CYP1B1 (gene 1545) (UniProt Q16678). Briefly: NVS_ADME_hCYP1B1: NovaScreen (NVS) CYP450-related Enzyme Activity (ADME) Assay for human CYP1B1. On the procedure: NVS_ADME_hCYP1B1 is a biochemical, single-readout assay that uses extracted gene-proteins in a cell-free assay. Measurements were taken 1 hour after chemical dosing in a 96-well plate.NVS_ADME_hCYP1B1 is one of one assay component(s) measured or calculated from the NVS_ADME_hCYP1B1 assay. It is designed to make measurements of enzyme activity, a form of enzyme reporter, as detected with fluorescence intensity signals by Fluorescence technology.Data from the assay component NVS_ADME_hCYP1B1 was analyzed into 1 assay endpoint. This assay endpoint, NVS_ADME_hCYP1B1, was analyzed in the positive analysis fitting direction relative to Acetonitrile as the negative control and baseline of activity. Using a type of enzyme reporter, loss-of-signal activity can be used to understand changes in the enzymatic activity as they relate to the gene CYP1B1. Furthermore, this assay endpoint can be referred to as a primary readout, because this assay has produced multiple assay endpoints where this one serves a enzymatic activity function. To generalize the intended target to other relatable targets, this assay endpoint is annotated to the cyp intended target family, where the subfamily is xenobiotic metabolism.
Binding assays used specific radioligands (tritiated, iodinated) with non-radioactive competitive displacement ligands in agonist or antagonist protocols (as indicated) and various reference compounds and inhibitors to titrate specific binding to receptors and transporters. Most enzyme assays (CYPs, kinases, phosphatases, proteases, HDACs) used recombinant protein and specific substrates (fluorescence mostly, some colorimetric and radioactive) and inhibitors, followed by a biochemical separation of substrate and product. All assays for the biochemical HTS were initially run in duplicate at a single concentration (10 uM for CYP450 assays and 25 uM for all others). Assay-chemical combinations meeting a pre-defined threshold (e.g., 30% inhibition and other criteria defined below) were then run in singleton concentration-response format with maximum concentration of 20 uM for CYPs and 50 uM for all others. Each assay was run with positive and negative controls, and concurrent controls on every plate. The follow-up (secondary) screen tested active chemical-pairs in concentration series, as well as a few additional assays not tested in the primary screen, some selected negative inactives, and several cases re-run in the concentration series for confirmatory purposes.
Turning to `CCCN(CCOc1c(Cl)cc(Cl)cc1Cl)C(=O)n1ccnc1`, the outcome was inactive.

As for `Cc1ccc(-c2c(Cl)nc(C#N)n2S(=O)(=O)N(C)C)cc1`, the call was inactive.

On to `Cc1ccn2nc(S(=O)(=O)Nc3c(F)cccc3F)nc2n1`, for which the outcome was inactive.

Take `COP(=S)(OC)SCn1nnc2ccccc2c1=O`: the AC50 was 498 nM (active).
